The whole screen tested about 5,500 compounds, of which about 2,000 (36%) were called active. Inconclusive results (about 18%) are left out. Cut-off read from the data, not from the text of the source: active = normalized growth mostly below about 0.91 (no sharp cut-off); inconclusive = no clear call, values can overlap the other calls; inactive = mostly above about 0.92. Some of the results follow.
Assay: chemical genetic growth profiling, strain panel (AID 1159580);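 note: tested at 20 µM; growth read once vehicle control cultures reached saturation at 30 °C; 1 = growth at the plate median or of vehicle wells; lower values mean less growth of the strain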
Settings: growth OD

Measured: normalized growth

S=c1[nH]c2ccccc2[nH]1
inactive: S. cerevisiae deletion strains, locus YAL013W, strain DEP1, stronger effect = lower value 0.988 | S. cerevisiae deletion strains, locus YBR229C, strain ROT2, stronger effect = lower value 1.01 | S. cerevisiae deletion strains, locus YDL101C, strain DUN1, stronger effect = lower value 1.02 | S. cerevisiae deletion strains, locus YDR150W, strain NUM1, stronger effect = lower value 0.993 | S. cerevisiae deletion strains, locus YEL061C, strain CIN8, stronger effect = lower value 0.982 | S. cerevisiae deletion strains, locus YGR078C, strain PAC10, stronger effect = lower value 1.02 | S. cerevisiae deletion strains, locus YHR030C, strain SLT2, stronger effect = lower value 1 | S. cerevisiae deletion strains, locus YHR087W, strain rtc3, stronger effect = lower value 1.01 | S. cerevisiae deletion strains, locus YJR043C, strain POL32, stronger effect = lower value 0.988 | S. cerevisiae deletion strains, locus YJR075W, strain HOC1, stronger effect = lower value 1.01 | S. cerevisiae deletion strains, locus YLR039C, strain RIC1, stronger effect = lower value 0.99 | S. cerevisiae deletion strains, locus YLR058C, strain SHM2 (second series), stronger effect = lower value 0.991 | S. cerevisiae deletion strains, locus YLR085C, strain ARP6, stronger effect = lower value 0.976 | S. cerevisiae deletion strains, locus YLR262C, strain YPT6, stronger effect = lower value 0.986 | S. cerevisiae deletion strains, locus YML094W, strain GIM5, stronger effect = lower value 1.06 | S. cerevisiae deletion strains, locus YMR219W, strain ESC1, stronger effect = lower value 0.999 | S. cerevisiae deletion strains, locus YMR263W, strain SAP30, stronger effect = lower value 0.984 | S. cerevisiae deletion strains, locus YMR307W, strain GAS1, stronger effect = lower value 0.87 | S. cerevisiae deletion strains, locus YNL128W, strain TEP1, stronger effect = lower value 1.02 | S. cerevisiae deletion strains, locus YNL153C, strain GIM3, stronger effect = lower value 1.01 | S. cerevisiae deletion strains, locus YNL298W, strain CLA4 (second series), stronger effect = lower value 0.997 | S. cerevisiae deletion strains, locus YNL322C, strain KRE1, stronger effect = lower value 1 | S. cerevisiae deletion strains, locus YNR030W, strain Alg12, stronger effect = lower value 1.01 | S. cerevisiae deletion strains, locus YPL055C, strain LGE1, stronger effect = lower value 0.961 | S. cerevisiae deletion strains, locus YPL241C, strain CIN2, stronger effect = lower value 1.03 | S. cerevisiae deletion strains, locus YPR135W, strain CTF4, stronger effect = lower value 1.01 | S. cerevisiae strains, strain wild type, stronger effect = lower value 0.995

— PubChem BioAssay AID1159580 (chemical genetic matrix, 2015)
